A selection: hits, their analogues and other compounds. The true share with any hit is near 12%.
Shiga toxin inh: inhibitors of Shiga toxin in Vero cells. 9.2% of 290,000 active. Vero cells, Shiga toxin protein synthesis inhibition reporter. AID 2315. inhibition, % at 38.7 µM; in the data active = inhibition mostly above about 28%, no sharp cut-off; inactive = mostly below about 43%
FMDV antiviral: blocks foot and mouth disease virus. FMDV antiviral cell-based qHTS. Potency, µM (series often up to 57.9 µM), hits mostly inhibitors. 1.2% of 410,000 active. AID 1159524; calls by dose curve; tested in HEK293T cells; also: read-out not given here; nearly all actives have a fitted effect of over 45% in size
Sm TGR block: blocks Schistosoma mansoni thioredoxin glutathione reductase | purified TGR, DTNB reduction, TNB absorbance 405 nm | Potency, µM (series often up to 114 µM), usual class: inhibitors | AID 485364 | Q962Y6 | 3% of 360,000 active; active = well fitted inhibition curve with a large enough effect; inconclusive = small, poorly fitted or top-dose-only effect; inactive = no such curve, though single readings can be large or run the other way; also: nearly all actives have a fitted effect of over 60% in size
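First, TGR (20 nM dispensed) and NADPH were mixed with compound. Second, a 15 min room-temperature incubation followed. Third, further NADPH and then DTNB were added to start the reaction. Finally, TNB absorbance was monitored kinetically.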
CHX counter: counter-screen for Shiga toxin inhibitors: cycloheximide protein synthesis inhibition | cell reporter, cycloheximide protein synthesis inhibition counterscreen | max response, % | 12% of 300,000 active | AID 2314; in the data active = max response mostly above about 13%, no sharp cut-off; inactive = mostly below about 14%; also: read at 38.3 µM for the half of the compounds with a filed dose
Numbers stand for hits; . = inactive; ? = inconclusive; / = not tested or not shown; + = active, no number; [ ] = another dose, or the depositor's remark.

SMILES	Shiga toxin inh	FMDV antiviral	Sm TGR block	CHX counter
CCOc1ccc(C2CC(=O)Nc3nc(SCc4ccccc4C)[nH]c(=O)c32)cc1OC (stereo not given)	/	.	.	/
COc1ccc(NC(=O)c2cc(OC)c(OC)c(OC)c2)cc1S(=O)(=O)N1CCCCC1	.	?	.	.
CCOC(=O)CCCCC(=O)c1[nH]c(=O)[nH]c1CSc1nc2ccccc2[nH]1	.	/	3.2µM	.
Cc1ccc(NC(=S)NC2CCCCC2)cc1S(=O)(=O)N(C)C	125	.	.	32
Cc1ccc(-c2noc(-c3ccccc3NC(=O)C3CC(=O)N(c4ccc(C)cc4)C3)n2)cc1 (stereo not given)	/	.	.	/
COc1ccc(CNC(=O)Nc2ccc(OC)cc2)cc1	.	/	.	.
NNC(=O)C(=O)Nc1ccc(O)cc1	.	.	.	23
COc1ccc(C2Nc3ccccc3C(=O)N2NC(C)=O)cc1OC (stereo not given)	.	.	.	.
CCOC(=O)c1cccnc1SC(CC)C(=O)NCc1ccco1 (stereo not given)	.	.	.	.
CCc1ccc(CNC(=O)c2ccc3nc(C(C)C)oc3c2)cc1	/	.	.	/
COc1ccc(NC(=S)NC(=O)C2CCC2)cc1	42.7	.	?	40.0
S=C(Nc1ccccc1Cl)NC1CCCCCC1	63	.	.	18
COC(=O)c1ccc(NC(=O)CNC(=O)C2CCCCC2)cc1	.	/	.	.
O=C(Nc1ccc([N+](=O)[O-])cc1)c1cc(Cl)sc1Cl	27	.	.	.
COC(=O)c1ccc(OS(=O)(=O)N(C)C)cc1	99	.	.	54
Cc1noc(C)c1COc1cccc(C(=O)Nc2ccccc2)c1	/	.	.	/
Cc1ccc(Cc2nc(-c3cccnc3)no2)cc1	111	.	.	34
CCOC(=O)c1sc2nc(C)cc(C)c2c1N	78	.	.	50
COCC(=O)NC1CC(C)(C)Cc2c1cnn2-c1ccc(F)cc1 (stereo not given)	.	.	.	.
COc1ccc(NC(=O)Nc2ccccc2SC)cc1	105	.	.	30
O=C(CSc1cccs1)Nc1cccc2ccccc12	+	.	.	50
CCNS(=O)(=O)c1ccc(NC(=O)Nc2ccc3c(c2)OCO3)cc1	.	.	.	30
Cc1ccc(N2CC(NC(=O)Cc3ccc(F)cc3)CC2=O)cc1C (stereo not given)	/	.	.	/
COc1ccc(CN(C)CC(=O)NC(=O)Nc2ccccc2F)cc1	/	.	.	/
Cc1cc(C)c2c(N)c(C(=O)NNC(=O)c3ccccc3)sc2n1	93	.	/	45
SMILES	Shiga toxin inh	FMDV antiviral	Sm TGR block	CHX counter
CCC(Sc1nc2ccncc2[nH]1)C(=O)Nc1ccc(F)cc1 (stereo not given)	/	.	.	/
CO/N=C(\N)c1nonc1N	.	.	.	.
Cc1csc(SCC(=O)N2CCOc3ccc(C(O)C4CCCCC4)cc3C2)n1 (stereo not given)	/	.	/	/
COc1ccc(C(CCN2CCCCC2)c2c(O)cc(OC)cc2OC)cc1 (stereo not given)	.	.	40µM	.
CCCCOC(=O)c1sc2nc(C)cc(C)c2c1N	48	.	.	27
CCOC(=O)c1cc(-c2ccccc2)n(CCCC(=O)Nc2cccc(Cl)c2C)c1C	/	.	.	/
CN1C(=O)/C(=C/c2ccccc2Cl)Sc2ccc(C(=O)NCc3cccnc3)cc21	.	40µM	.	.
COc1ccccc1C(=O)Nc1ccc2c(c1)OCO2	61	.	.	43
COc1cccc(N2CCN(C(=O)C3CCN(S(=O)(=O)c4c(C)noc4C)CC3)CC2)c1	/	.	.	/
CC(=O)Nc1ccc(/C=C/c2nc(-c3ccccc3O)n[nH]2)cc1	56.9	.	.	47.8
NS(=O)(=O)c1ccc(NC(=O)Nc2ccc3c(c2)OCO3)cc1	96	.	.	41
O=C(NN1C(=O)C2C(C1=O)C1C=CC2C12CC2)c1cccc(Cl)c1 (stereo not given)	.	.	.	.
O=C(N[C@@H](Cc1ccccc1)C(=O)CCl)OCc1ccccc1	/	32µM	.	/
Cc1coc2c(C)c3oc(=O)c(CCC(=O)N4CCCCC4)c(C)c3cc12	/	.	.	/
Cc1ccc(N2C(=O)c3ccccc3NC2C(C)Cc2ccc3c(c2)OCO3)cc1 (stereo not given)	48	.	.	18
CCn1c(=O)c2sccc2n2c(CCC(=O)Nc3ccc(C(C)C)cc3)nnc12	/	.	.	/
COc1cccc(S(=O)(=O)NCc2ccc(C(=O)Nc3cccc(Cl)c3)cc2)c1	.	25µM	.	.
O=C(C1CCCN(S(=O)(=O)c2cccc3nsnc23)C1)N1CCc2ccccc2C1 (stereo not given)	.	25µM	.	.
COc1ccccc1NC(CC(=O)c1ccccc1)C(=O)OCC(=O)c1ccc(C)cc1 (stereo not given)	73	.	.	33
COc1ccc(OC)c(C(=O)N(Cc2cc3cccc(C)c3nc2N2CCC(O)CC2)C2CC2)c1	/	.	/	/
COc1cc(OC)c(NC(=O)CSC2=Nc3ccccc3N=C(c3ccc(F)cc3)C2)cc1Cl	/	.	.	/
COc1ccccc1CNC(=O)CC1N=C2c3ccccc3N=C(SCC(=O)Nc3ccc(F)cc3)N2C1=O (stereo not given)	/	.	.	/
COc1cc(C=C(c2nc3ccccc3s2)c2nc3ccccc3s2)ccc1O	.	.	.	22.6
CCOC(=O)c1[nH]c(=O)[nH]c1CSc1nc(C)cc(C)n1	.	.	35µM	.
CC(=O)Nc1ccc(SCC(=O)Nc2sccc2C#N)cc1	63	.	.	33
SMILES	Shiga toxin inh	FMDV antiviral	Sm TGR block	CHX counter
CC1CCC/C(=C\Nc2ccc(O)cc2)C1=O (stereo not given)	80	.	40µM	52
C#CCNC(=O)C1=C[C@H](C2CC2)C[C@H](OCCCCO)O1	.	.	45µM	.
Cc1ncc2c(c1CNC(=O)c1ccc3c(c1)OCO3)CCN(C(=O)c1noc3c1CCCC3)C2	/	.	/	/
NC(Cc1cc(O)c(O)cc1O)C(=O)O (stereo not given)	/	/	16µM	/
COc1ccc(NC(=O)Nc2ccccc2F)cc1	.	/	.	32
COc1cccc(-c2ccnc(-n3ncc(C(=O)NCC(C)(C)CN(C)C)c3C)n2)c1	/	.	/	/
Cc1nnc(SCc2nc(-c3ccc(Cl)cc3)no2)n1-c1ccc(F)cc1	/	.	.	/
NC(=O)c1nn2c(C(F)(F)F)cc(-c3ccc(Br)cc3)nc2c1Cl	/	.	.	/
COc1ccc(CCNC(=O)c2ccc3c(c2)N(Cc2c(F)cccc2Cl)C(=O)CS3)cc1OC	/	?	.	/
CCc1nnc(NC(=O)COc2ccccc2[N+](=O)[O-])s1	.	.	.	10
O=C1CC(C(=O)N2CCCC(c3nc(-c4ccncc4)ncc3-c3ccccc3)C2)C2(CCCCC2)O1 (stereo not given)	/	.	/	/
O=C(O)c1ccc(NC(=S)NC2CCCCC2)cc1	.	.	.	.
Cc1nn(Cc2ccc(Cl)cc2Cl)c(Cl)c1C(=O)NC1CCCc2ccccc21 (stereo not given)	.	20µM	.	.
Cc1ccc(NC(=O)COc2ccccc2[N+](=O)[O-])nc1	56	.	.	.
Cc1cc(C)c2c(c1)c(C)cc1nnc(SCC(=O)c3ccccc3)n12	/	.	.	/
COC(=O)COc1ccc(C(=O)OC)cc1	.	.	.	.
O=C(NCc1ccccc1)C1=C[C@@H](C2CC2)C[C@@H](OCCCCO)O1	.	.	.	.
